Reference: PubChem BioAssay (EPA / NIEHS)
Active and inactive are the calls of the source. How the source made its calls: active means hit-call score of the fitted dose curve at least 0.9, where 1 is the maximum; inactive means score below 0.9.

What was measured:
[1] = read-out: Human Leukocyte Antigen - DR isotype (HLADR), HLA-DRA (gene 3122); assay: BSK_3C_HLADR: BioMAP Diversity Plus: 3C Assay for Human Leukocyte Antigen - DR isotype (HLADR) Biomarker Activity (AID 2283019); conditions: primary human endothelial cells (HUVEC); actives raise or lower the signal
In short: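 Endothelial cells from human umbilical vein are treated with test chemical; after 24 h, HLA-DR levels are measured by ELISA. Data are fitted in both directions using DMSO as the baseline.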

[2] = BSK_3C_Vis: BioMAP Diversity Plus: 3C Assay for Morphology Visualization (AID 2283025); conditions: primary human endothelial cells (HUVEC);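 further: fitted both ways so gain or loss versus DMSO counts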
In short: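 Human umbilical vein endothelial cells in the 3C system were imaged by light microscopy 24 h after chemical dosing to record cell morphology. Activity was fitted bidirectionally against DMSO as negative control and baseline; the endpoint serves as a background control.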

[3] = read-out: Transforming growth factor beta 1 (TGFb1), TGFB1 (gene 7040); assay: BSK_BE3C_TGFb1: BioMAP Diversity Plus: BE3C Assay for Transforming growth factor beta 1 (TGFb1) Biomarker Activity (AID 2283036); conditions: primary human bronchial epithelial cells; actives raise or lower the signal
In short: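 Human primary bronchial epithelial cells (BE3C system) were dosed with chemical and TGF-b1 levels measured by ELISA at 24 h. Activity was fitted bidirectionally relative to DMSO negative control as baseline.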

[4] = read-out: Interleukin-8 (IL8), CXCL8 (gene 3576); assay: BSK_CASM3C_IL8: BioMAP Diversity Plus: CASM3C Assay for Interleukin-8 (IL8) Biomarker Activity (AID 2283042); conditions: primary human coronary artery smooth muscle cells; actives raise or lower the signal;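 further: IL-8 protein level quantified by ELISA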
[5] = read-out: Human Leukocyte Antigen - DR isotype (HLADR), HLA-DRA (gene 3122); assay: BSK_CASM3C_HLADR: BioMAP Diversity Plus: CASM3C Assay for Human Leukocyte Antigen - DR isotype (HLADR) Biomarker Activity (AID 2283043); conditions: primary human coronary artery smooth muscle cells; actives raise or lower the signal;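 further: cell-surface HLA-DR protein level quantified by ELISA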
[6] = read-out: Monokine induced gamma interferon (MIG), CXCL9 (gene 4283); assay: BSK_CASM3C_MIG: BioMAP Diversity Plus: CASM3C Assay for Monokine induced gamma interferon (MIG) Biomarker Activity (AID 2283048); conditions: primary human coronary artery smooth muscle cells; actives raise or lower the signal;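 further: MIG protein level measured by ELISA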
[7] = read-out: Urokinase-type plasminogen activator receptor (uPAR), PLAUR (gene 5329); assay: BSK_CASM3C_uPAR: BioMAP Diversity Plus: CASM3C Assay for Urokinase-type plasminogen activator receptor (uPAR) Biomarker Activity (AID 2283054); conditions: primary human coronary artery smooth muscle cells; actives raise or lower the signal;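 further: cell-surface uPAR protein level quantified by ELISA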
[8] = read-out: Intercellular Adhesion Molecule 1 (ICAM1), ICAM1 (gene 3383); assay: BSK_KF3CT_ICAM1: BioMAP Diversity Plus: KF3CT Assay for Intercellular Adhesion Molecule 1 (ICAM1) Biomarker Activity (AID 2283067); conditions: primary human keratinocytes with fibroblasts; actives raise or lower the signal
In short: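 Dose the keratinocyte/fibroblast co-culture, wait 24 h, measure ICAM-1 by ELISA, then fit increases or decreases against DMSO. Cytotoxicity is checked in parallel cultures by SRB total-protein staining.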

[9] = read-out: Transforming growth factor beta 1 (TGFb1), TGFB1 (gene 7040); assay: BSK_KF3CT_TGFb1: BioMAP Diversity Plus: KF3CT Assay for Transforming growth factor beta 1 (TGFb1) Biomarker Activity (AID 2283072); conditions: primary human keratinocytes with fibroblasts; actives raise or lower the signal
In short: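 Human keratinocyte plus foreskin fibroblast primary co-culture, dosed with chemical for 24 h. TGF-b1 quantified by ELISA. Activity fitted bidirectionally against DMSO negative control as baseline.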

CD40, CD40 (gene 958) = assay: BSK_SAg_CD40: BioMAP Diversity Plus: SAg Assay for CD40 Biomarker Activity (AID 2283088); conditions: primary human HUVEC with PBMC; actives raise or lower the signal
In short: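 Fluorescence ELISA read-out of CD40 from umbilical vein endothelium plus peripheral blood mononuclear cells, sampled 24 h after dosing. Values come from bidirectional curve fitting with DMSO as baseline.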

[10] = read-out: Monokine induced gamma interferon (MIG), CXCL9 (gene 4283); assay: BSK_SAg_MIG: BioMAP Diversity Plus: SAg Assay for Monokine induced gamma interferon (MIG) Biomarker Activity (AID 2283092); conditions: primary human HUVEC with PBMC; actives raise or lower the signal
In short: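 Values reflect bidirectional fitting of ELISA-measured MIG against DMSO vehicle, taken 24 h after dosing of a co-culture of human umbilical vein endothelial cells and peripheral blood mononuclear cells.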

[11] = BSK_SAg_Proliferation: Cell Proliferation Assessment in the BioMAP Diversity Plus: SAg Assay (AID 2283095); conditions: primary human HUVEC with PBMC;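 further: relative cell number as total protein by SRB absorbance in sub-confluent culture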
In short: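 Human umbilical vein endothelial cells co-cultured with peripheral blood mononuclear cells; total protein measured by sulforhodamine B staining (0.1% SRB after 10% TCA fixation), absorbance at 560 nm, at 96 h. Bidirectional fit against DMSO baseline.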

[12] = BSK_SAg_SRB: Viability Assessment in the BioMAP Diversity Plus: SAg Assay (AID 2283096); conditions: primary human HUVEC with PBMC;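 further: cells read one day after compound addition; hits may be either gain or loss of signal compared with DMSO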
In short: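 Human umbilical vein endothelial cells co-cultured with PBMC, read 24 h after compound dosing. Total protein measured by sulforhodamine B staining (0.1% SRB after 10% TCA fixation, absorbance 560 nm); bidirectional fit versus DMSO baseline.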

[13] = BSK_BT_PBMCCytotoxicity: PBMC Cytotoxicity Assessment in the BioMAP Diversity Plus: BT Assay (AID 2284225); conditions: primary human B cells with PBMC;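 further: PBMC viability measured by Alamar Blue dye reduction fluorescence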
In short: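 75,000 cells/well; cpd 1 h → SEB + TSST-1 (20 ng/mL final each) → 90 h → Alamar Blue 6 h → fluor. 546/580 nm. DMSO = neg. control/baseline.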

[14] = read-out: Secreted IgG (sIgG), gene 3500; assay: BSK_BT_sIgG: BioMAP Diversity Plus: BT Assay for Secreted IgG (sIgG) Biomarker Activity (AID 2284226); conditions: primary human B cells with PBMC
In short: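 B cells co-cultured with PBMC were dosed with chemical and secreted IgG quantified by ELISA at 24 h. Activity was fitted in the positive direction relative to DMSO as negative control and baseline.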

[15] = BSK_BT_Bcell_Proliferation: Viability Assessment in the BioMAP Diversity Plus: BT Assay for B cell Proliferation (AID 2284227); conditions: primary human B cells with PBMC
In short: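 Using a human primary B cell–PBMC co-culture, the assay measures total protein by sulforhodamine B absorbance as a gauge of proliferation after 72 h. Analysis followed the positive fitting direction with DMSO as baseline.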

[16] = read-out: Interleukin 17A (IL17A), IL17A (gene 3605); assay: BSK_BT_xIL17A: BioMAP Diversity Plus: BT Assay for Interleukin 17A (IL17A) Biomarker Activity (AID 2284229); conditions: primary human B cells with PBMC
In short: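 Chemicals were added to a human B cell and PBMC co-culture. After 24 h, secreted IL-17A was measured with Luminex xMAP. Curves were fitted in the positive direction, with DMSO wells as baseline.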

[17] = read-out: Collagen III, COL3A1 (gene 1281); assay: BSK_MyoF_CollagenIII: BioMAP Diversity Plus: MyoF Assay for Collagen III Biomarker Activity (AID 2284239); conditions: primary human lung fibroblasts
In short: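 Compounds are added to primary human lung fibroblasts and left for 24 hours. Collagen III is then quantified by ELISA. Analysis takes DMSO as baseline and fits increases in signal.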

[18] = read-out: Interleukin 2 (IL2), IL2 (gene 3558); assay: BSK_BT_xIL2: BioMAP Diversity Plus: BT Assay for Interleukin 2 (IL2) Biomarker Activity (AID 2284245); conditions: primary human B cells with PBMC
In short: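 Human B cells co-cultured with PBMC, exposed to test chemical for 24 h. Secreted IL-2 quantified by Luminex xMAP bead immunoassay; activity fitted in the positive direction relative to DMSO vehicle baseline.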

[19] = read-out: Matrix Metallopeptidase 1 (MMP1), MMP1 (gene 4312); assay: BSK_MyoF_MMP1: BioMAP Diversity Plus: MyoF Assay for Matrix Metallopeptidase 1 (MMP1) Biomarker Activity (AID 2284268); conditions: primary human lung fibroblasts
In short: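 MMP1 measured by ELISA 24 h after dosing primary human lung fibroblasts; cytotoxicity checked in parallel cultures by sulforhodamine B total-protein staining read at 560 nm.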

Measured: AC50

CC(C)CCCCCCCOC(=O)c1ccccc1C(=O)OCCCCCCCC(C)C
inactive: all assays above

c1ccc(Nc2ccc3ccccc3c2)cc1
active: [1] 31.1 µM | [2] 8.8 µM | [8] 36.6 µM | [9] 26.6 µM | [14] 31.5 µM | [15] 27.2 µM | [16] 20 µM | [17] 20 µM | [18] 20 µM
inactive: all other assays above

CNC(=O)Oc1cc(C)c(SC)c(C)c1
active: [1] 24.6 µM | [5] 12.9 µM | [7] 20 µM | CD40, CD40 (gene 958) 16.7 µM | [13] 15.6 µM | [14] 10.6 µM | [15] 20.1 µM | [16] 11.5 µM
inactive: all other assays above
